Data: PubChem BioAssay AID1626 (SRMLSC, 2009)
The whole screen tested about 220,000 compounds, of which about 2,000 (0.91%) were called active. About 2% were inconclusive and are not listed. Cut-off read from the data, not from the text of the source: inconclusive = inhibition above about 80% without an active follow-up result; inactive = below that; test concentration not stated here. The list is a sample of the results. Entries with a potency or affinity are not part of this list.

Assay: M. tuberculosis H37Rv growth inhibitors, H37Rv strain (AID 1626);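 note: bacteria incubated seven days before Alamar blue readout; 0% = bacteria only wells and 100% = bacteria with antibiotic wells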
Details: hits give high values, concentration not given here

SMILES	inhibition
CCOC(=O)C[C@H]1c2ccccc2S(=O)(=O)N1c1cccc(OC)c1	-8.13% (inactive)
CC(=O)Nc1sc2c(c1CN1CCCC1)CCCC2	-3.09% (inactive)
CC(=O)Nc1sc2c(c1CN1CCN(C)CC1)CCCC2	-1.53% (inactive)
COc1cccc(C(=O)Nc2ccc(NC(C)=O)cc2)c1	-16.8% (inactive)
CC1CCCN(C(=O)Cn2cnc3c2c(=O)n(C)c(=O)n3C)C1 (stereo not given)	10.5% (inactive)
O=C(OCC(=O)N1CCCc2ccccc21)c1ccc(Cl)nc1	60.1% (inactive)
O=C(OCC(=O)N1CCc2ccccc21)c1cccnc1	-5.16% (inactive)
CC1Cc2ccccc2N1C(=O)COC(=O)c1ccc(O)cc1 (stereo not given)	2.09% (inactive)
CC1Cc2ccccc2N1C(=O)COC(=O)c1cccnc1Cl (stereo not given)	3.35% (inactive)
Cc1cc(C(=O)OCC(=O)N2c3ccccc3CC2C)c(C)o1 (stereo not given)	7.82% (inactive)
CC1Cc2ccccc2N1C(=O)COC(=O)CNC(=O)c1ccc(Br)o1 (stereo not given)	-10.5% (inactive)
NC(=O)CC[C@@H]1NC(=O)[C@@H]2CCCN2C(=O)c2cc([N+](=O)[O-])cc(I)c2NCCCC[C@@H](C(=O)NC(CC(=O)O)C(N)=O)NC1=O (stereo not given in full)	0.47% (inactive)
Cc1ccc(NC(=O)CSc2nnc(-c3n[nH]c4ccccc34)n2-c2ccccc2)c(C)c1	14.9% (inactive)
COc1ccc(Cl)cc1Nc1nc(C)cc(C)c1C(N)=O	-2.67% (inactive)
Cc1cc2c(sc3ccccc32)c(C)n1	5.03% (inactive)
CN1C(=O)C(=Cc2ccc(N3CCOCC3)o2)C(=O)N(C)C1=O	5.8% (inactive)
O=Cc1ccc(N2CCCC2)o1	46.4% (inactive)
O=C(Nc1cccc2ncccc12)C12CC3CC(CC(C3)C1)C2	-10% (inactive)
Cc1ccccc1OCc1nnc(SCC(=O)NCc2ccccc2)n1C	2.63% (inactive)
Cc1ccccc1C(=O)NC1CCN(CC(=O)NCc2cccs2)CC1	2.61% (inactive)
Cc1ccc(N/C=C/C(=O)c2sc(-c3ccccc3)nc2C)cc1	3.94% (inactive)
COc1ccc(/C=C/C(=O)c2sc(-c3ccccc3)nc2C)cc1	6.03% (inactive)
COc1cc(S(=O)(=O)N2CCCCC2)ccc1NC(=O)Cc1ccccc1	-1.81% (inactive)
Cc1ccc(CNC(=O)COC(=O)c2cnc(C)cn2)cc1	0.26% (inactive)
COC1=C(Nc2ccccc2)C(=O)c2ccccc2C1=O	13.5% (inactive)

SMILES	inhibition
COC1=C(Nc2ccc(OC)cc2)C(=O)c2ccccc2C1=O	8.34% (inactive)
COc1cccc(-c2nc(-c3ccc(C(=O)O)cc3)no2)c1	-12.7% (inactive)
O=[N+]([O-])c1cc(CN2CCCC2)c2cccnc2c1O	-5.59% (inactive)
O=[N+]([O-])c1cc(CN2CCN(c3ccccc3)CC2)c(O)c2ncccc12	77.9% (inactive)
COc1ccc(NC(=O)C2C3CCC(C3)C2C(=O)O)cc1OC (stereo not given)	6.44% (inactive)
COCCC(=O)Nc1ccc2c(c1)CN(C(=O)CCSC)CC2	3.42% (inactive)
CCn1c(CNc2ccc(F)cc2)nnc1SCC(=O)Nc1ccc(OC)cc1	2.51% (inactive)
CCn1c(CNc2ccc(OC)cc2)nnc1SCC(=O)Nc1ccc(F)cc1	-10.9% (inactive)
CCn1c(CNc2ccccc2Cl)nnc1SCCN1CCCCC1	-2.66% (inactive)
CCn1c(CNc2ccccc2Cl)nnc1SCC(=O)NCc1ccccc1	-4.41% (inactive)
O=C(CSc1nnc(Cc2ccccc2)o1)Nc1ccccc1	-4.88% (inactive)
Cc1ccc(NC(=O)CSc2nnc(Cc3ccccc3)o2)cc1	22.6% (inactive)
COCCN(C(=O)c1ccco1)C(C(=O)NC1CCCC1)c1cccs1 (stereo not given)	0.07% (inactive)
CC(OC(=O)c1snc(C(=O)NC2CCCCC2)c1N)C(=O)NC(C)(C)C (stereo not given)	39% (inactive)
CC(OC(=O)c1snc(C(=O)NC2CCCCC2)c1N)C(=O)NC1CCCCC1 (stereo not given)	2.49% (inactive)
CCOC(=O)c1sc(C)c(C(=O)NC2CCCCC2)c1N	4.33% (inactive)
CCOC(=O)c1snc(C(=O)NC2CCCCC2)c1N	5.5% (inactive)
COc1ccc(NC(=S)Nc2ccccc2F)c(OC)c1	-4.54% (inactive)
COC(=O)c1ccccc1NC(=O)C1CCCN(S(=O)(=O)c2ccc(OC)cc2)C1 (stereo not given)	5.41% (inactive)
O=C(/C=C/c1ccccc1Cl)NCc1cccs1	2.96% (inactive)
O=C1CC(SCc2nc3ccccc3[nH]2)C(=O)N1c1ccc(F)c(Cl)c1 (stereo not given)	-2.51% (inactive)
Cc1cccn2c(=O)c3cc(C(=O)NC(C)c4ccccc4)c(=N)n(CCCn4ccnc4)c3nc12 (stereo not given)	48.6% (inactive)
CC1(C)C2CCC1(C)C(Nc1ccccc1)C2 (stereo not given)	3.82% (inactive)
C=CC(=O)NC1CC2CCC1(C)C2(C)C (stereo not given)	6.5% (inactive)
Cc1onc(-c2c(F)cccc2Cl)c1C(=O)N1CCN(c2ncccn2)CC1	3.2% (inactive)

SMILES	inhibition
COc1cc(CNn2c(C)n[nH]c2=S)cc(Br)c1OCc1ccc(F)cc1	6.01% (inactive)
CCOc1ccc(OCc2ccc(C(=O)N3CCOCC3)cc2)cc1	-3.72% (inactive)
CCOc1ccc(N=C(/C(C(=O)C(=O)N2CCOCC2)=C(/O)c2ccccc2)c2ccccc2)cc1	70.8% (inactive)
Nc1ccc(C(=O)c2cccs2)cn1	-5.69% (inactive)
O=C(c1ccccc1)c1cccs1	0.41% (inactive)
COc1ccc(-c2csc(NC(CO)c3nc4ccccc4n3CCCO)n2)cc1 (stereo not given)	1.28% (inactive)
Cc1ccc(-c2csc(NC(=O)c3ccc(C)o3)n2)cc1	10.4% (inactive)
Cc1cc(-c2csc(NC(=O)c3cc4ccccc4o3)n2)c(C)n1C	-8.86% (inactive)
O=C(Nc1ccccn1)c1cc2ccccc2o1	9.27% (inactive)
Cc1ccc(C(=O)Nc2nc(-c3cccnc3)cs2)o1	7.51% (inactive)
CCCCn1nnnc1SCC(=O)N1CCOCC1	-13.6% (inactive)
Cc1[nH]nc2c1C(c1cccs1)C(C#N)=C(N)O2 (stereo not given)	8.65% (inactive)
CC(O)[C@H]1CNC(=O)C(=O)N1CCC12CC3CC(CC(C3)C1)C2 (stereo not given in full)	-0.53% (inactive)
COc1ccc(OC)c(S(=O)(=O)Nc2ccc3oc4c(c3c2)C(=O)CCC4)c1	-4.7% (inactive)
CC(=O)Oc1ccc2oc(C)c(C(=O)N3CCOCC3)c2c1	-12.9% (inactive)
COc1ccc(-n2c(O)c(C(C)=NCc3ccc4c(c3)OCO4)c(=O)[nH]c2=O)cc1	0.11% (inactive)
CC(C)N(C(=O)CC1ON(C)C(=O)N1c1ccc(Cl)cc1)C(C)C (stereo not given)	-4.4% (inactive)
CCOC(=O)C1=C(C)N=c2s/c(=C/c3ccccc3)c(=O)n2C1c1ccc(OC)c(OC)c1 (stereo not given)	1% (inactive)
CCOC(=O)C1=C(c2ccccc2)N=c2s/c(=C\c3cc(OC)c(OC)c(OC)c3)c(=O)n2C1c1cccs1 (stereo not given)	-2.92% (inactive)
S=C(NCCc1ccccc1)Nc1ccccc1N1CCOCC1	0.99% (inactive)
COc1ccc([N+](=O)[O-])cc1NC(=O)C(C)OC(=O)c1cccnc1Cl (stereo not given)	-2.19% (inactive)
CC1=C(C(=O)Nc2ccccn2)C(c2ccc(Cl)cc2)NC(=S)N1 (stereo not given)	-5.44% (inactive)
CCOC(=O)c1cnc(Nc2nc3ccccc3o2)nc1CSc1ncccn1	0.18% (inactive)
CCOC(=O)c1cnc(Nc2nc3ccccc3o2)nc1CSC(=S)N(CC)CC	-2.38% (inactive)
O=C1c2cc(O)cc(O)c2C(=O)c2c1cc(O)c([C@@H](CO)CCO)c2O	-0.07% (inactive)

SMILES	inhibition
Cc1cc(NC(=O)CCCC(=O)N(c2ccccc2)C(C(=O)NC2CCCCC2)c2cccs2)no1 (stereo not given)	-3.8% (inactive)
Cc1ccc([N+](=O)[O-])cc1N(CC(=O)NC1CCCC1)S(C)(=O)=O	1.23% (inactive)
Cc1c(/C=N\NC(=O)C2COc3ccccc3O2)c2ccccc2n1C (stereo not given)	10.6% (inactive)
C#CCNC(=O)C1=C[C@@H](C2CC2)[C@H](CCCO)[C@@H](OCC)O1	-9.56% (inactive)
O=C(Nc1nnc(-c2ccco2)o1)C1CCCCC1	3.01% (inactive)
O=C(Nc1nnc(-c2ccncc2)o1)C1CCCCC1	0.18% (inactive)
CCC(=O)Nc1nnc(-c2ccc(Cl)s2)o1	13.6% (inactive)
CC(=O)Nc1nnc(-c2ccc(Cl)s2)o1	2.92% (inactive)
Cc1cc(C(=O)COc2ccc(Cl)cc2Br)c(C)n1C	-4.24% (inactive)
CCN(CC)C(=O)C1CCCN(c2ccc([N+](=O)[O-])cc2/C=N/NC(=O)c2ccccc2)C1 (stereo not given)	9.19% (inactive)
Cc1ccc(CNC(=O)CCc2nc(-c3cccs3)no2)cc1	6.02% (inactive)
CCN(CC)S(=O)(=O)c1ccc(NS(=O)(=O)CC23CCC(CC2=O)C3(C)C)cc1 (stereo not given)	-3.32% (inactive)
C=CCNC(=O)c1ccc(-n2cccc2)cc1	8.71% (inactive)
O=C(Nc1ccc(F)cc1)N1CCC(c2nc3c(nnn3Cc3cccc(Cl)c3)c(=O)[nH]2)CC1	64.2% (inactive)
N#Cc1ccc(NC(=O)N2CCC(c3nc4c(nnn4Cc4cccc(Cl)c4)c(=O)[nH]3)CC2)cc1	69% (inactive)
N/C(=N\OC(=O)CCc1ccccc1)c1ccccc1Cl	14.4% (inactive)
COc1cc(CNC(C)(C)CO)cc(Br)c1OCc1ccc(Cl)cc1	9.24% (inactive)
COc1cc(CNC(C)(C)CO)cc(Br)c1OCc1ccc(Cl)cc1Cl	62.5% (inactive)
COC(=O)CCC(=O)OC1(C)C(=O)C2=CN(Cc3ccco3)C(c3ccc(OC)cc3)=CC2=C(Br)C1=O (stereo not given)	1.66% (inactive)
CCCc1cc(C(=O)Nc2nnc(C)s2)cs1	1.88% (inactive)
O=C(COC(=O)c1ccccn1)Nc1nccs1	-5.49% (inactive)
O=C(Nc1nccs1)c1cnccn1	-1.5% (inactive)
Cc1cnc(NC(=O)c2sc3ccccc3c2Cl)s1	3.19% (inactive)
O=C(Nc1ccncc1)c1sc2ccccc2c1Cl	2.92% (inactive)
CCC(=O)Nc1cccc(C(=O)Nc2nccs2)c1	2.64% (inactive)
